Screening data: PubChem BioAssay, National Center for Advancing Translational Sciences (NCATS)
KB-V1 MDR tox: kills drug-selected multidrug resistant KB-V1 cells | KB-V1 MDR cells viability, CellTiter-Glo, 72 h | 400,000 tested, 3.4% active | Potency, µM (highest dose often 46.1 µM), most hits filed as cytotoxic; further: on the % scale 0 is the no-effect control and ±100 the full control effect; nearly all actives have a fitted effect of over 60% in size
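Cells of the MDR subline KB-V1 are plated, dosed with compound at multiple concentrations, and incubated 72 h at 37 degrees C; CellTiter-Glo is then added and luminescence read after 10 min.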
HT1080 IDH1KD tx: kills HT-1080 cells with IDH1 knockdown; HT-1080 IDH1 knockdown viability, ATP luminescence, 48 h; Potency, µM (top dose mostly 46.1 µM), for the others: at the highest dose activity, negative = toxicity, most hits filed as cytotoxic; 360,000 tested, 2% active; AID 686971;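 further: 0% = DMSO wells and -100% = cell-free medium wells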
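Luminescent ATP read-out (CellTiter-Glo, 10 min at room temperature) after 48 h compound exposure at 37 °C gave viability of IDH1-knockdown HT-1080 cells. Activity was normalised to DMSO and cell-free wells, then fitted as concentration-response curves.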
HT1080-NT tox: kills 2HG-producing HT-1080-NT fibrosarcoma cells; HT-1080-NT fibrosarcoma viability, CellTiter-Glo ATP luminescence, 48 h; Potency, µM (series often up to 46.1 µM), inactives show at the highest dose activity, negative = less viability, actives largely listed as cytotoxic; 360,000 tested, 1.6% active;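 further: NT is the 2HG producing partner of a matched IDH1 knockdown line; 0% = DMSO-treated cells and -100% = media-only wells without cells; nearly all actives have a fitted effect of over 55% in size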
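Compounds were tested in concentration-response format on HT-1080-NT cells for 48 hours at 37 degrees C. Cell viability came from CellTiter-Glo luminescence; curves were classified by r2, response magnitude and activity.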
ATXN2 expr inh: reduces ATXN2 reporter expression in HEK-293 cells | Potency, µM (series often up to 57 µM), for the others: at the top dose activity change, negative = inhibition, most hits filed as inhibitors | HEK-293 ATXN2-luciferase reporter, luminescence, 24 h | 360,000 tested, 0.72% active | AID 1745845; further: on the % scale 0 is the no-effect control and ±100 the full control effect; nearly all actives have a fitted effect of over 55% in size
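qHTS (up to 57 uM final) was run with 24 h compound exposure of reporter cells at 37 °C. Each well was multiplexed: SteadyGlo luminescence measured ATXN2-luciferase expression after a fluorogenic Gly-Phe-AFC viability readout (25 uM final).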
S2 tox: viability counter-screen for ATXN expression inhibitors | 400,000 tested, 0.49% active | S2 cells (HEK-293 line with an ATXN2-luciferase reporter) viability, CellTiter-Fluor protease fluorescence, 24 h | Potency, µM (doses to about 56.7 µM), most hits filed as cytotoxic; further: nearly all actives have a fitted effect of over 40% in size
KB-3-1 tox: KB-3-1 parental cell cytotoxicity; AID 1347075; KB-3-1 viability, CellTiter-Glo ATP luminescence, 72 h; Potency, µM (titrated, usually from 46.1 µM), most hits filed as cytotoxic; 400,000 tested, 1.4% active; further: on the % scale 0 is the no-effect control and ±100 the full control effect; nearly all actives have a fitted effect of over 60% in size
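KB-3-1 cells, DMEM (no phenol red) + 10% FBS; compound by pin transfer, 72 h, 37 °C. Readout: CellTiter-Glo luminescence after 10 min. Data normalized, curve-fitted.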
Starred values were filed as active, the others as inactive; i = inactive; ? = inconclusive; / = not tested or not shown; [ ] = another dose, or the depositor's remark. In the library only some 6.2% were active in any assay of this set; here they are far more common. The call rests on the fitted dose curve; in most records, active means well fitted curve in the direction sought with a large enough effect; inconclusive means small, poorly fitted or top-dose-only effect, or another doubt; inactive means no such curve, though single readings can be large; an effect the other way counts as inactive or inconclusive. Potency means the concentration at half of the fitted maximal effect.

SMILES | KB-V1 MDR tox | HT1080 IDH1KD tx | HT1080-NT tox | ATXN2 expr inh | S2 tox | KB-3-1 tox
Cc1cccc(NC(=O)Cn2cc(C(=O)c3ccccc3)c3ccccc32)c1C | i | / | / | -15% | i | i
OC(Cn1c2ccccc2c2ccccc21)C[n+]1cccc2ccccc21 (stereo not drawn) | i | 20µM* | -7%[9.24 µM] | ? | 22µM* | ?
CCOC(=O)[C@]12Cc3cc(C)ccc3[C@H]1N(Cc1ccccc1)C(=O)c1cc(F)c(F)cc12 | i | ? | ? | 18µM* | 16µM* | 3.3µM*
CCOC(=O)[C@]12Cc3cc(C)ccc3[C@H]1N(Cc1ccccc1)C(=O)c1ccccc12 | ? | -22% | -3% | ? | ? | ?
CC(C)C(=O)c1cn(Cc2ccccc2C#N)c2ccccc12 | ? | -24% | -24% | -21% | i | i
CCC(=Nc1ccc(OC)cc1OC)c1c(O)n(C)c(=O)n(C)c1=O | ? | ? | -18% | -14% | i | ?
CCCCn1c(O)c(C(CC)=Nc2ccc(OC)cc2OC)c(=O)[nH]c1=O | 21µM* | -24% | -15% | ? | ? | ?
CCCCC[C@@H]1CCCCC[C@@H](O)C[C@@H](O)[C@H](O)/C=C/C(=O)O1 | i | 0% | -22% | 1% | i | i
CCNC(=O)C1CCCN(C(=O)c2c(-c3ccccc3)noc2C)CC1 (stereo not drawn) | i | 3% | 15% | 13% | ? | i
CCCCOP(=O)(c1ccc(N(C)C)cc1)C(Nc1ccccc1)c1ccccc1 (stereo not drawn) | 3.7µM* | -18% | -10% | ? | ? | ?
C=CCC1=C(C)C(OC(=O)C2C(C=C(C)C)C2(C)C)CC1=O (stereo not drawn) | / | / | / | ? | 40µM* | /
COc1ccccc1OP(=O)(Nc1cccnc1)Oc1ccccc1OC | 9.2µM* | ? | ? | 1% | i | ?
CC1=NCCc2c1[nH]c1cc(O)ccc21 | i | -12% | 18% | 2% | / | i
CCOC(=O)[C@]12Cc3ccccc3[C@H]1N(C(C)C)C(=O)c1cc(OC)ccc12 | 4.1µM* | 16µM* | ? | ? | / | 3.7µM*
CCc1ccccc1NC(=O)C(CC)Oc1ccccc1-c1nnc(-c2ccccc2)o1 (stereo not drawn) | ? | / | / | ? | ? | 15µM*
O=P(Nc1ccccc1)(Nc1ccccc1)Oc1ccc(Cl)cc1 | ? | ? | -1% | -3% | ? | i
CCCCn1c(O)c(C(CC)=Nc2ccc(OCC)cc2)c(=O)[nH]c1=O | 21µM* | -4% | 4% | -14% | i | ?
CCOC(=O)[C@]12Cc3ccccc3[C@H]1N(C)C(=O)c1cc(OC)ccc12 | 7.3µM* | ? | ? | ? | / | 9.2µM*
CCOC(=O)[C@]12Cc3cc(OC)ccc3[C@H]1N(Cc1ccccc1)C(=O)c1cc(F)c(F)cc12 | ? | -1% | -1% | -15% | i | ?
O=C(CN1CCOCC1)c1cccc2ccccc12 | i | 2% | 2% | 3% | i | i
C[C@H](CO)N1C[C@H](C)[C@H](CN(C)C(=O)N[C@H](C)c2ccccc2)OCc2ccccc2-c2c(n(C)c3ccccc23)C1=O | i | -8% | -3% | -18% | ? | ?
CC(=CCCC1=CCC(C2=CC(=O)OC2O)OC1O)CCC1=C(C)CCCC1(C)C (stereo not drawn) | / | / | / | -6% | / | /
C=C(C=O)CC1CC(O)[C@]2(C)OC3CC4OC5C[C@]6(C)O[C@]7(C)CCC8OC9C[C@]%10(C)OC%11C(C)=CC(=O)OC%11CC%10OC9C[C@@H](C)C8OC7CC6O[C@]5(C)CC5OC5C4OC3CC2O1 (stereo partly drawn) | i | / | ? | ? | / | 12µM*
c1ccc2c(CN3CCCCCCC3)c[nH]c2c1 | 15µM* | ? | -1% | -10% | ? | 21µM*
Cc1c(C(=O)NCc2ccc3c(c2)OCO3)cnn1-c1ncc2c(n1)-c1ccccc1CC2 | / | / | / | / | i | /
SMILES | KB-V1 MDR tox | HT1080 IDH1KD tx | HT1080-NT tox | ATXN2 expr inh | S2 tox | KB-3-1 tox
O=C1NCCOC(=O)[C@H](Cc2ccc(F)cc2)CC/C=C/C[C@@H]1CC(=O)N(CCO)Cc1ccccc1 | i | 6% | 11% | -4% | i | i
CC(C)c1ccc(C(O)P(=O)(OCc2ccccc2)c2ccc(N(C)C)cc2)cc1 (stereo not drawn) | i | -2% | -5% | -31% | ? | i
COc1ccccc1-c1nn2c(=O)cc(CN3CCN(C(=O)Nc4ccc(C)cc4Cl)CC3)nc2s1 | ? | / | / | -10% | ? | ?
COc1cccc(NP(=O)(Oc2ccc(Cl)cc2)Oc2ccc(Cl)cc2)c1 | 13µM* | ? | ? | -30% | ? | ?
CC(C)C[C@H](CN)CC(=O)O | / | / | / | -4% | / | /
CC(=O)c1cn(Cc2ccccc2C#N)c2ccccc12 | 1.8µM* | ? | -8% | / | i | ?
CCOC(C(=O)OCCN(C)C)(c1ccccc1)c1ccccc1 | / | / | / | -21% | i | /
C1=NCCc2c1[nH]c1ccccc21 | 16µM* | 16µM* | ? | ? | i | ?
CN[C@]1(c2ccccc2Cl)CCCCC1=O | / | / | / | / | i | /
Cc1ccc(NP(=O)(Oc2ccccc2F)Oc2ccccc2F)cc1C | ? | -30% | -11% | -19% | i | i
CCOc1ccc(N2CC(c3nc4ccccc4n3CCC3CCCCC3)CC2=O)cc1 (stereo not drawn) | i | / | / | 16% | ? | i
Cc1cccc(NP(=O)(Oc2ccccc2F)Oc2ccccc2F)c1 | 18µM* | ? | -24% | -16% | i | ?
CCOC(=O)[C@]12Cc3cc(C)ccc3[C@H]1N(C(C)C)C(=O)c1ccccc12 | i | 26µM* | 12µM* | ? | / | 4.1µM*
CCCCn1c(O)c(C(CC)=NCc2cc(OC)cc(OC)c2)c(=O)[nH]c1=O | 3.7µM* | -25% | -4% | -18% | i | i
CC(C)=CC1C(C(=O)OCc2cccc(Oc3ccccc3)c2)C1(C)C (stereo not drawn) | / | / | / | 12% | i | /
CCOC(=O)[C@]12Cc3c(cc(OC)c(OC)c3OC)[C@H]1N(C(C)C)C(=O)c1ccccc12 | 8.2µM* | 6.5µM* | ? | ? | ? | 13µM*
CCOC(=O)[C@]12Cc3c(cc(OC)c(OC)c3OC)[C@H]1N(C)C(=O)c1cc(OC)ccc12 | 3.7µM* | ? | 15µM* | 11µM* | / | 2.9µM*
